Data: PubChem BioAssay (EPA / NIEHS)
The source made the active and inactive calls. How the source made its calls: active means hit-call score of the fitted dose curve at least 0.9, where 1 is the maximum; inactive means score below 0.9.

experiment: CCTE_Shafer_MEA_acute_synchrony_index: CCTE's Neural Acute Assay for Synchrony, Shafer Lab (AID 2284027);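 further: fitted for loss of signal so actives lower synchrony relative to DMSO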
Procedure: CCTE_Shafer_MEA_acute assay is conducted using Axion Biosystems 48 well microelectrode array (MEA) plates and Maestro recording system. Each well of the MEA plate contains a grid of 16 microelectrodes embedded in the culture surface. Electrically active cells, such as neurons, can be cultured over the electrodes, and electrical activity in these cells can be recorded extracellularly. The spontaneous firing of neurons is captured from each electrode on a microsecond timescale providing both temporally and spatially precise data. […] The CCTE_Shafer_MEA_acute assay uses primary cultures of rat cortical neurons. As these cultures mature over time, neural networks develop functional activity and form cohesive networks in which electrical activity can be highly coordinated. Baseline 40-minute recordings are made on days post-plating 13 or 15, followed by a secondary 40-minute recording after chemical exposure.CCTE_Shafer_MEA_acute_synchrony_index is a component of the CCTE_Shafer_MEA_acute assay. It measures the synchrony of the neural network as a unitless measure between 0 (low synchrony) to 1 (high synchrony) during a recording in a microelectrode array (MEA) using Axion Biosystems Maestro 768 channel amplifier with the AxIS adaptive spike detector. The recordings before and after chemical treatment are used to calculate a percent change in the synchrony index in each well.Data from the assay component CCTE_Shafer_MEA_acute_synchrony_index was analyzed into 1 assay endpoint. This assay endpoint, CCTE_Shafer_MEA_acute_synchrony_index, was analyzed in the negative analysis fitting direction relative to DMSO as the negative control and baseline of activity. Using a type of functional reporter, gain or loss-of-signal activity can be used to understand electrical activity.
Spontaneous activity in the cortical cultures was recorded using an Axion Biosystems Maestro 768 channel amplifier and Axion Integrated Studios (AxIS) v1.8 (or later) software. The amplifier recorded from all channels simultaneously (gain = 1200 x; sampling rate = 12.5 kHz/channel): raw signals were filtered with a Butterworth band-pass filter (300-5000 Hz), which filters out slower local field potentials leaving only fast potentials, i.e., "spikes", arising from extracellular currents associated with action potentials (Pine 2006; Wheeler and Nam 2011). On-line spike detection of filtered signals was conducted with the AxIS adaptive spike detector, using a threshold of 8x the root mean squared (rms) noise on each channel. Any electrodes with rms noise levels greater than 5 uV were grounded (e.g., no data were recorded). Once grounded, an electrode was grounded for the duration of the experiment. All recordings were conducted at 37 C. Wells were deemed usable if on the day of the exposure >/= 10 electrodes were active (defined as >/= 5 spikes/min). On DIV 13 or 15, a minimum of three wells from one cortical culture preparation were treated with each compound (0.03-40 uM). Prior to recording baseline activity, each mwMEA plate was placed in the Maestro at 37 C and allowed to sit for 20 min while firing rates stabilized. Baseline activity (40 min) was recorded before the addition of each compound. An additional 40 min of spontaneous activity was recorded in the presence of each compound. Changes in network parameters relative to baseline were assessed following compound treatment.

| Compound | outcome | AC50 |
| --- | --- | --- |
| N#CN=C1SCCN1Cc1ccc(Cl)nc1 | inactive | – |
| Cc1c(COC(=O)[C@@H]2[C@H](/C=C(\Cl)C(F)(F)F)C2(C)C)cccc1-c1ccccc1 | – | 0.786 µM (active) |
| CC1(C)C(C=C(Cl)Cl)C1C(=O)OC(C#N)c1cccc(Oc2ccccc2)c1 (stereo unspecified) | – | 3.97 µM (active) |
| CCCN(CC)CC1COC2(CCC(C(C)(C)C)CC2)O1 (stereo unspecified) | inactive | – |
| CNC(=O)Oc1cccc2ccccc12 | inactive | – |
| O=C(Nc1ccccc1-c1ccc(Cl)cc1)c1cccnc1Cl | – | 25.3 µM (active) |
| CC(C)N1C(=O)c2ccccc2NS1(=O)=O | inactive | – |
| CC(C)N1C(=O)N(c2ccccc2)CSC1=NC(C)(C)C | – | 23.2 µM (active) |
| CC1(C)C(C(=O)OC(C#N)c2cccc(Oc3ccccc3)c2)C1(C)C (stereo unspecified) | – | 1.03 µM (active) |
| CC(C)=CC1C(C(=O)OCc2coc(Cc3ccccc3)c2)C1(C)C (stereo unspecified) | – | 20 µM (active) |
| CCOc1nc(F)cc2nc(S(=O)(=O)Nc3c(Cl)cccc3Cl)nn12 | inactive | – |
| CN/C(=N\[N+](=O)[O-])NCc1cnc(Cl)s1 | inactive | – |
| Cc1ccc(N=CN(C)C=Nc2ccc(C)cc2C)c(C)c1 | inactive | – |
| COP(=S)(OC)SCn1nnc2ccccc2c1=O | inactive | – |
| Nc1c(Cl)c(F)nc(OCC(=O)O)c1Cl | inactive | – |
| Cc1nc(N(C)C)nc(OC(=O)N(C)C)c1C | – | 20 µM (active) |

| Compound | outcome | AC50 |
| --- | --- | --- |
| C=C(C)CN(CC)c1c([N+](=O)[O-])cc(C(F)(F)F)cc1[N+](=O)[O-] | inactive | – |
| N#Cc1c[nH]cc1-c1cccc2c1OC(F)(F)O2 | inactive | – |
| CCOP(=O)(OCC)Oc1nc(Cl)c(Cl)cc1Cl | – | 0.0262 µM (active) |
| CCOc1cc(C(C)(C)C)ccc1C1COC(c2c(F)cccc2F)=N1 (stereo unspecified) | – | 20 µM (active) |
| COCC(=O)N(c1c(C)cccc1C)C(C)C(=O)OC (stereo unspecified) | inactive | – |
| COC(=O)N(C(=O)N1CO[C@@]2(C(=O)OC)Cc3cc(Cl)ccc3C2=N1)c1ccc(OC(F)(F)F)cc1 | – | 26.6 µM (active) |
| CCCC(=NOCC)C1=C(O)CC(CC(C)SCC)CC1=O (stereo unspecified) | – | 28.2 µM (active) |
| CO/N=C(/C1=NOCCO1)c1ccccc1Oc1ncnc(Oc2ccccc2Cl)c1F | – | 20 µM (active) |
| CC(C)C1(C)N=C(c2ncccc2C(=O)O)NC1=O (stereo unspecified) | inactive | – |
| CC1(C)CCC(=Cc2ccc(Cl)cc2)C1(O)Cn1cncn1 (stereo unspecified) | inactive | – |
| CCCCC(O)(Cn1cncn1)c1ccc(Cl)cc1Cl (stereo unspecified) | inactive | – |
| Clc1nc(Cl)nc(Nc2ccccc2Cl)n1 | inactive | – |
| CCOC(=O)C(C)OC(=O)c1cc(Oc2ccc(C(F)(F)F)cc2Cl)ccc1[N+](=O)[O-] (stereo unspecified) | inactive | – |
| Cn1c(-c2ccccc2)cc(-c2ccccc2)[n+]1C | – | 36.8 µM (active) |
| OC(c1ccc(Cl)cc1)(c1ccc(Cl)cc1)C(Cl)(Cl)Cl | – | 8.65 µM (active) |
